According to PubChem BioAssay (NCATS):
Records with an inconclusive call do not appear. Active and inactive are the calls of the source. The call rests on the fitted dose curve; in most records, active means well fitted inhibition curve with a large enough effect; inconclusive means small, poorly fitted or top-dose-only effect; inactive means flat fitted curve, though single readings scatter.

assay: P-glycoprotein substrates identified in KB-8-5-11 adenocarcinoma cell line, qHTS therapeutic library screen (AID 1346987); details: KB-8-5-11 (P-gp overexpressing) viability, CellTiter-Glo, 72 h; series mostly up to 44.5 µM; activity change, negative = cytotoxicity: at the top concentration; further: nearly all actives have a fitted effect of over 65% in size
Method in brief: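 Steps: plate 500 KB-8-5-11 cells/well in DMEM + 10% FCS (colchicine removed); pin compounds in dose-response; incubate 72 h, 37 degree C, 5% CO2; add CellTiter-Glo, 5 min; read luminescence.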
On the % scale 0 is the no-effect control and ±100 the full control effect; potency means the concentration at half of the fitted maximal effect.

Compound | Potency | outcome | activity change, negative = cytotoxicity
COc1cc2ncnc(N3CCC(Oc4cnc5ccccc5n4)C3)c2cc1OC (stereo not given) | 0.461 µM (active) | – | –
CC(C)C(NC(=O)c1ccc2ccccc2n1)C(=O)NC(CC(=O)O)C(=O)COc1c(F)cccc1F (stereo not given) | – | inactive | –
COc1cc2oc(-c3ccc(O)cc3O)cc2c(OC)c1CC=C(C)C | – | – | -2.62% (inactive)
CC(C)CC1NC(=O)C2CC3(O)c4ccccc4NC3N2C1=O (stereo not given) | – | inactive | –
COCCN1CCN(Cc2ccc(-c3n[nH]c4c3C(=O)c3c(NC(=O)NN5CCOCC5)cccc3-4)cc2)CC1 | 2.59 µM (active) | – | –
CC1=C(C)C(=O)OC(C(C)C2CCC3C4CC=C5CC(OC6OC(COC7OC(CO)C(O)C(O)C7O)C(O)C(O)C6O)CC(O)C5(C)C4CCC23C)C1 (stereo not given) | – | inactive [at 17.3 µM] | –
O=C(c1cn(Cc2cncn2Cc2ccc(Br)cc2)cc1-c1cccc2ccccc12)N1CCOCC1 | 4.11 µM (active) | – | –
CCOC(=O)CCN(C(=O)c1ccc2c(c1)nc(CNc1ccc(C(=N)N)cc1)n2C)c1ccccn1 | – | – | -12.1% (inactive)
CC(=O)O[C@@H]1[C@H](O[C@@H]2O[C@@H](CO)[C@H](O)[C@H]2O)[C@@H](O[C@@H]2O[C@@H](C)[C@H](O[C@@H]3OC[C@@H](O)[C@H](O)[C@H]3O)[C@@H](O)[C@H]2O)[C@H](OC(=O)[C@]23CCC(C)(C)C[C@H]2C2=CCC4[C@@]5(C)CC[C@H](O[C@@H]6O[C@H](C(=O)O)[C@@H](O)[C@H](O)[C@H]6O[C@@H]6O[C@H](CO)[C@H](O)[C@H](O)[C@H]6O)[C@@](C)(C=O)C5CC[C@@]4(C)[C@]2(C)CC3)O[C@@H]1C (stereo not given in full) | – | inactive [at 9.29 µM] | –
CC1(C)[C@@H](O)CC[C@]2(C)[C@H]3CC=C4[C@@H]5C[C@](C)(C(=O)O)CC[C@]5(C)CC[C@@]4(C)[C@]3(C)CC[C@@H]12 | – | – | 4.73% (inactive)
Cc1cc(C(=O)N2CCCCc3ccccc32)ccc1CNC(=O)N1CCC[C@H]1C(=O)N(C)C | – | inactive | –
CC/C=C\[C@H](O)[C@H](O)C1=C(C)C(=O)[C@]2(O1)C(=O)N[C@@](OC)(C(=O)c1ccccc1)[C@@H]2O | – | inactive [at 17.3 µM] | –
CC(=O)NCC(=O)N1C2CCC1c1cc(Nc3ncc(C(F)(F)F)c(NC4CCC4)n3)ccc12 (stereo not given) | 1.84 µM (active) | – | –
C=C1C(=O)O[C@H]2[C@H]1CC/C(C)=C/CC[C@@]1(C)O[C@@H]21 | – | – | -12.6% (inactive)
COc1c(Nc2ncc(Cl)c(N[C@H]3[C@@H](C(N)=O)[C@@H]4C=C[C@H]3C4)n2)ccc2c1CC[C@@H](N1CCOCC1)CC2 | 8.2 µM (active) | – | –
COc1ccc(/C=C/C(=O)O[C@H]2[C@H](O[C@H]3[C@@H]4C=CO[C@@H](O[C@@H]5O[C@H](CO)[C@@H](O)[C@H](O)[C@H]5O)[C@@H]4[C@@]4(CO)O[C@@H]34)O[C@@H](C)[C@H](O)[C@H]2OC(C)=O)cc1 | – | inactive [at 17.3 µM] | –
Clc1cc2c(NC3CCCC3)nnc(-c3ccncc3)c2cc1Cl | – | – | -18.6% [at 17.3 µM] (inactive)
COc1ccc([C@@]2(O)c3c(ccc4c3OC(C)(CCC=C(C)C)C=C4)NC(=O)[C@@H]2OC)cc1 (stereo not given in full) | – | – | 0.889% [at 17.3 µM] (inactive)
COC1CC(O[C@H]2CC[C@@]3(C)C(CCC4C3[C@H](OC(C)=O)[C@@H](OC(=O)/C=C/c3ccccc3)[C@]3(C)C(C(C)=O)CC[C@]43O)C2)OC(C)C1OC1CC(OC)C(OC2CC(OC)C(OC3OC(C)C(OC4OC(CO)C(O)C(O)C4O)C(OC)C3O)C(C)O2)C(C)O1 (stereo not given in full) | – | – | -0.0477% [at 9.29 µM] (inactive)
COc1cc(/C=C/C(=O)OC[C@H]2O[C@@](CO)(O[C@H]3O[C@H](CO)[C@@H](O)[C@H](O)[C@H]3O)[C@@H](OC(=O)/C=C/c3ccc(O)c(OC)c3)[C@@H]2O)ccc1O | – | – | -7.23% [at 17.3 µM] (inactive)
C=C(C(=O)O)C1CC(O)C2(C)CCCC(=C)C2C1 (stereo not given) | – | – | 9.08% (inactive)
CC(C)(C)Nc1nc(Nc2ccc(C(N)=O)cc2)cc(N)c1C#N | 2.06 µM (active) | – | –
COC(=O)CC(C)(O)CC(=O)OCc1ccc(O[C@@H]2O[C@H](CO)[C@@H](O)[C@H](O)[C@H]2O)cc1 (stereo not given in full) | – | – | 6.73% [at 17.3 µM] (inactive)
CC(=O)OC1C[C@]2(C)C(O)CC(C)=C[C@H](OC(=O)c3ccc(O)cc3)C2[C@]1(O)C(C)C (stereo not given in full) | – | – | 5.63% [at 17.3 µM] (inactive)
C[C@@H]1O[C@@H](O[C@H]2[C@H](OC(=O)[C@]34CCC(C)(C)C[C@H]3C3=CCC5[C@@]6(C)C[C@H](O)[C@H](O[C@@H]7O[C@H](CO)[C@@H](O)[C@H](O)[C@H]7O)[C@@](C)(CO)C6[C@H](O)C[C@@]5(C)[C@]3(C)CC4)OC[C@H](O)[C@@H]2O)[C@H](O)[C@H](O)[C@H]1O[C@@H]1OC[C@@H](O)[C@H](O[C@@H]2OC[C@](O)(CO)[C@H]2O)[C@H]1O (stereo not given in full) | – | – | 6.69% [at 9.29 µM] (inactive)
